# Measured values: PubChem BioAssay AID488969 (Vanderbilt High Throughput Screening Facility, 2010)
# The full ranking holds about 110,000 compounds; the median of “z-score” is about -0.1, and the highest 2% start at about 2. Only a selection was taken, and the highest values are over-represented in it overall. The source made the active and inactive calls.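 How the source made its calls: active means z-score in the third read window above 3 or below -3; inactive means the rest.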
# Target: Metabotropic glutamate receptor 8 (Rattus norvegicus) (UniProt P70579)
# Experiment: mGluR8 Gi/Go-coupled signaling modulation – cell-based, rat, thallium flux, HTS, primary screen (AID 488969)
# Details: HEK293 rat mGluR8, GIRK (G protein-gated inwardly rectifying potassium channel) thallium flux, FluoZin2; at 10 µM; stronger effect = higher value; submaximal glutamate (EC20) added with thallium
# Chain of Metabotropic glutamate receptor 8 (Rattus norvegicus) (P70579 whole entry, looked up): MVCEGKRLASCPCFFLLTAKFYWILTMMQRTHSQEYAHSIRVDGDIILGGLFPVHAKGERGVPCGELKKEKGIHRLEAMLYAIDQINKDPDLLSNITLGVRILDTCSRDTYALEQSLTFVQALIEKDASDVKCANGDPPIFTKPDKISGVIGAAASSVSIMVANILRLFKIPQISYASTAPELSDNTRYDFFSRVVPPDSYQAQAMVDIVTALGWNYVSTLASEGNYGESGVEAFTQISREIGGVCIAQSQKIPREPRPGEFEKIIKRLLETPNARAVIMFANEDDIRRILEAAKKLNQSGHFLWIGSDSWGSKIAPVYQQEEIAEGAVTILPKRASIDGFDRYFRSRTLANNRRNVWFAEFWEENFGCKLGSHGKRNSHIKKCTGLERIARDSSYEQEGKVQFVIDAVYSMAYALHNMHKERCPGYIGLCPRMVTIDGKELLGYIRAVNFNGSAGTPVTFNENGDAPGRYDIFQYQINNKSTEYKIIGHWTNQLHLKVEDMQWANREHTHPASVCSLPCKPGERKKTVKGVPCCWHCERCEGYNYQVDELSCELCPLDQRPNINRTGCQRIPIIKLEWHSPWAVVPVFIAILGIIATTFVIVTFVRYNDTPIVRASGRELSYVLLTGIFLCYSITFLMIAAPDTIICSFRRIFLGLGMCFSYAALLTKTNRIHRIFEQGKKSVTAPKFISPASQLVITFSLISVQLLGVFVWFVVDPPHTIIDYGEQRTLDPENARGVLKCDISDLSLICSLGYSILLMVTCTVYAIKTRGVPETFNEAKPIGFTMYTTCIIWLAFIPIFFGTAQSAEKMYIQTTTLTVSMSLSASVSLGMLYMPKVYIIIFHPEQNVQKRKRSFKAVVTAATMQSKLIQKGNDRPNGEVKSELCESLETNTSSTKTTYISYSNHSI
row,SMILES,z-score
1,CCOC(=O)c1c(NC=O)sc2c1CCC2,-0.85
2,CCCCn1nc2cc(C(=O)NCCc3ccc(C)cc3)ccc2c1OCC,-0.356
3,COc1ccccc1CNS(=O)(=O)c1c(C)[nH]c(=O)[nH]c1=O,0.0871
4,Cc1ccc(/C=N/NC(=S)N2CCOCC2)cc1,4.72 (active)
5,CN=C1c2cc3cc(OC)ccc3n2CCN1C,0.371
6,O=C(CSc1ccc(-c2ccco2)nn1)c1ccccc1,7.29 (active)
7,COC(=O)Cc1c(C)nc2nc(-c3ccco3)[nH]n2c1=O,2.68
8,CCC(=O)N1N=C(c2c(-c3ccccc3)c3cc(Cl)ccc3[nH]c2=O)CC1c1ccco1 (stereo not given),-0.155
9,Cn1c(=O)c2[nH]c(-c3cccnc3)nc2n(C)c1=O,0.366
10,COc1ccc2cc(Br)ccc2c1CC(=O)NC1CC(C)(C)NC(C)(C)C1,3.91 (active)
11,COc1ccccc1N(CC(=O)Nc1ccccc1C(=O)NC(C)C)S(C)(=O)=O,-0.955
12,COc1ccc(NC(=O)Nc2nnc(-c3ccccc3SCc3ccccc3)s2)cc1,-0.158
13,O=C(NCc1ccco1)C(c1ccc(F)cc1)N(CC1CCCO1)C(=O)Cn1nnc2ccccc21 (stereo not given),-0.299
14,O=C(NC(=S)N1CCc2ccccc21)c1ccccc1Br,11.2 (active)
15,CN(C)S(=O)(=O)c1cccc(NC(=O)COC(=O)CCSc2ccc(Cl)cc2)c1,0.722
16,O=C(NC(=S)Nc1ccc(N2CCCC2)cc1)c1ccccc1[N+](=O)[O-],0.0592
17,CCOc1ccc(C(=O)NCCc2ccccc2)cc1,0.0133
18,O=c1c2oc3ccccc3c2[nH]c(=S)n1-c1ccccc1,0.645
19,Cc1cccc2c1N1C(=O)c3c(C(=O)O)cccc3C1CC2C (stereo not given),-0.265
20,COc1ccccc1C(O)Cc1nc2ccccc2n1C (stereo not given),-0.393
21,Cc1ccc(C2(C)NC(=O)N(CC(=O)Nc3c(C)n(C)n(-c4ccccc4)c3=O)C2=O)cc1 (stereo not given),-0.208
22,O=C(NN1CCOCC1)c1cc(-c2ccccc2)nc2ccccc12,-0.494
23,O=C(NCCCN1CCN(c2ccccc2)CC1)Nc1ccccc1C(F)(F)F,-0.506
24,CCOC(=O)c1c(C)[nH]c(C2=NNC(=Nc3ccccc3OC)SC2)c1C,-0.32
25,CN(C)c1cccc(C(=O)OCC(=O)NCC2CCCO2)c1 (stereo not given),-0.266

row,SMILES,z-score
1,O=C(NC(=S)NC1CC1)c1cccnc1,0.798
2,COC(=O)C1=C(C)NC2=C(C(=O)CC(C)(C)C2)C1c1ccsc1 (stereo not given),0.803
3,CCOC(=O)c1cn2nc(-c3ccc(OCC)cc3)cc2nc1C1CCN(C(=O)OC(C)(C)C)CC1,-0.13
4,Cc1noc(C)c1C(=O)NCCc1ccc(Cl)cc1,-0.377
5,COC(=O)Cc1ccc(NC(=O)c2ccc(C(C)(C)C)cc2)cc1,-0.0938
6,CCOC(=O)c1c(C)n(C)c2ccc(O)c(CN3CCC(C)CC3)c12,3.63 (active)
7,O=C(C1CCCN1S(=O)(=O)c1cccc2cccnc12)N1CCc2ccccc21 (stereo not given),2.97
8,COc1ccc(NC2=NC(=S)N(c3ccccc3C)C23CCCCC3)cc1,15.4 (active)
9,COc1ccc(Cn2c(-c3ccco3)nc3oc4ccccc4c(=O)c3c2=O)cc1,0.403
10,COc1cccc(-c2nnc(NC(=O)C(C)C)o2)c1,0.295
11,S=c1[nH]nc(-c2ccco2)n1/N=C/c1ccccc1Cl,1.07
12,O=C(c1ccco1)N1CCN(C(=O)C2CCN(S(=O)(=O)c3cccc4nsnc34)CC2)CC1,0.0379
13,O=C(N/C(=N\O)c1ccccc1)Nc1ccc(Cl)cc1,2.01
14,COC(=O)c1cc(OC)c(OC)cc1NC(=O)Nc1ccccc1OC,-0.56
15,COc1ccc(N/C(C)=C2/C(=O)C(=O)N(CCO)C2c2ccc(Br)cc2)cc1 (stereo not given),5.05 (active)
16,COc1cccc(N2CC(C(=O)Nc3nnc(SCc4cccnc4)s3)CC2=O)c1 (stereo not given),0.711
17,CC(=O)c1cccc(NC(=O)C2CC(c3ccc(F)cc3)=NO2)c1 (stereo not given),-0.0875
18,CC1CCN(Cc2nnnn2-c2cccc([N+](=O)[O-])c2)CC1,-0.243
19,COc1ccccc1NC(=O)c1ccc(S(=O)(=O)N(C)C)cc1,-0.403
20,CCOC(=O)C1CCN(C(=O)c2cc(OCC)c(OCC)c(OCC)c2)CC1,0.856
21,O=C(NC(=Nc1ccccc1)N1CCOCC1)Nc1ccccc1,2.94
22,CCOC(=O)c1nc2cc3n(c(C)c-2c1C)C(C)C(C)=C3C (stereo not given),-0.0669
23,O=C(NC(=S)NCCc1ccccc1)c1ccco1,13 (active)
24,COc1cccc(N/C=C(\C#N)c2ccc(OCCCF)cc2)c1,0.135
25,CCCCC(=O)Nc1ccc(C(=O)NNC(=S)NC(=O)c2cccs2)cc1,0.439

row,SMILES,z-score
1,CC(C)NC(=S)N/N=C1\CCCCc2ccccc21,-0.471
2,C=CCN(CC=C)C(=S)NCCc1ccc(OC)c(OC)c1,-0.0119
3,CC(C)(C)NC(=O)C(c1ccncc1)N(C(=O)c1csnn1)c1ccccc1 (stereo not given),6.21 (active)
4,CC(C)NCCCOc1ccc(C(C)(C)c2ccccc2)cc1,0.192
5,COc1ccc2nc(SC(C(=O)c3ccccc3)c3ccccc3)nc(C)c2c1 (stereo not given),0.574
6,Cc1nn(C)c(C)c1/C=C(\C#N)C(N)=O,-0.273
7,O=C(N/N=C/c1ccccn1)c1ccc(Br)cc1,1.82
8,COc1ccccc1C(=O)NCCn1cc(SCC(=O)Nc2cc(C)on2)c2ccccc21,-0.181
9,Cc1nc2ccc(S(=O)(=O)NC(C(=O)NCc3ccc4c(c3)OCO4)C(C)C)cc2s1 (stereo not given),-0.0773
10,O=C(CCNC(=O)Cn1ccc2ccccc2c1=O)NCCc1ccccc1Cl,-0.0359
11,CCCCn1c(SCC(=O)NCCOC)nc2ccc(N3CCOCC3)cc2c1=O,1.19
12,COc1cc(CNc2nc(C)c([N+](=O)[O-])c(C)c2C#N)cc(OC)c1,-0.18
13,COc1ccc(Nc2ccc(S(=O)(=O)N3CCCCCC3)cc2[N+](=O)[O-])cc1,0.571
14,COC(=O)c1cc(OC)c(OC)cc1NC(=O)c1cc(-c2ccccc2)nc2ccccc12,-0.917
15,O=C(NCC1CCCO1)C(c1ccc(F)cc1)N(Cc1ccc(F)cc1)C(=O)Cn1nnc(-c2cccs2)n1 (stereo not given),2.46
16,O=C(Cn1cccc1)N1CCN(c2ccc(F)cc2)CC1,-0.241
17,CCOC(=O)c1c(NC(=O)C2C3CCC(O3)C2C(=O)O)sc(C)c1-c1ccc(C)cc1 (stereo not given),-0.26
18,Cc1nc(N2CCOCC2)c(C#N)c2c1COC(C)(C)C2,-0.387
19,O=C(CCCn1c(=S)[nH]c2ccccc2c1=O)N1CCCCC1,1.44
20,CC(C)NC(=S)NC(=O)c1ccc(-c2ccccc2)cc1,0.201
21,C=CCn1c(CCNC(=O)c2cccs2)nnc1SCC(=O)c1ccc(Cl)cc1,-0.334
22,C=CCN(CC=C)S(=O)(=O)c1ccc(NC(=S)NC(=O)c2ccco2)cc1,10.3 (active)
23,CCNC(=S)NN=C1CCC(C(C)(C)C)CC1 (stereo not given),0.883
24,CN1C2C=C3C(C#N)=C(N)C(C#N)(C#N)[C@@H](c4ccsc4)[C@@H]3C1CC2 (stereo not given in full),4.01 (active)
25,Cc1cc(=O)oc(C)c1C(=O)N1CCN(C(c2ccccc2)c2ccccc2)CC1,0.596
